Screening data: PubChem, National Center for Advancing Translational Sciences (NCATS)
The list is not random: actives were taken first. Their share in the collection is about 11%.
12-hLO inh – qHTS Assay for Inhibitors of 12-hLO (12-human lipoxygenase); Polyunsaturated fatty acid lipoxygenase ALOX12 (Homo sapiens), P18054; purified 12-hLO, xylenol orange hydroperoxide absorbance; Potency, µM (top dose mostly 57.1 µM), for inactives: at the top dose activity change, negative = inhibition, most hits filed as inhibitors; 150,000 tested, 0.12% active; AID 1452, 2008; further: potency means the concentration at half of the fitted maximal effect; nearly all actives have a fitted effect of over 55% in size
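Hydroperoxide output read as Fe(III)-xylenol orange absorbance, 573-to-405 nm ratio, after 30 min reaction with 40 uM arachidonic acid. Enzyme: 150 nM purified human 12hLO, 15 min compound preincubation; 25 mM Hepes pH 7.0, room temperature.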
IMPase Li inh – qHTS Assay for Identifying the Cell-Membrane Permeable IMPase Inhibitors: Potentiation with Lithium | CHO-M1 cells, IP1 TR-FRET (IP-One), carbachol + lithium | Potency, µM (series often up to 59.4 µM), inactives show top-dose activity, negative = IMPase inhibition, usual class: inhibitors | 210,000 tested, 0.35% active;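 further: IP1 builds up when IMPase is blocked and the TR-FRET signal falls; potency means the concentration at half of the fitted maximal effect; plate controls were basal vehicle for no effect and high inhibitor control for full effect; nearly all actives have a fitted effect of over 50% in size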
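Lithium-sensitised IP1 accumulation assay; M1-expressing CHO cells treated 30 min at 37C with compound. Competitive antibody detection by time-resolved FRET followed a 10 min room-temperature lysis step.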
ALDH1A1 inh – qHTS Assay for Inhibitors of Aldehyde Dehydrogenase 1 (ALDH1A1). Purified ALDH1A1, NADH fluorescence, propionaldehyde substrate. Potency, µM (doses to about 75.3 µM), inactives show top-dose activity, negative = inhibition, usual class: inhibitors. Aldehyde dehydrogenase 1A1 (Homo sapiens), P00352. 220,000 tested, 7.3% active; active means well fitted inhibition curve with a large enough effect, not every such curve was filed as active; inconclusive means small, poorly fitted or top-dose-only effect, or another doubt; inactive means no such curve, though single readings can be large or run the other way;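 further: potency means the concentration at half of the fitted maximal effect; plate controls were no enzyme wells and a reference inhibitor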
IMPase inh – qHTS Assay for Identifying the Cell-Membrane Permeable IMPase Inhibitors. Inositol monophosphatase 1 (Rattus norvegicus), P97697. CHO-M1 cells, IP1 accumulation, HTRF TR-FRET ratio. inhibition (IP1 accumulation), % at 46.1 µM. 120,000 tested, under 10 active. AID 901, 2007; active means well fitted curve in the direction sought with a large enough effect in the signal ratio, not every such curve was filed as active; inconclusive means small, poorly fitted or top-dose-only effect, or a change in a side signal; inactive means no such curve, though single readings can be large or run the other way; the % refers to the signal ratio;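 further: cells stimulated with carbachol in lithium chloride buffer; plate controls were DMSO basal wells for no effect and reference inhibitor wells for full effect; higher means more IMPase inhibition seen as more IP1 and lower FRET ratio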
Target sequence (P97697 whole entry, looked up): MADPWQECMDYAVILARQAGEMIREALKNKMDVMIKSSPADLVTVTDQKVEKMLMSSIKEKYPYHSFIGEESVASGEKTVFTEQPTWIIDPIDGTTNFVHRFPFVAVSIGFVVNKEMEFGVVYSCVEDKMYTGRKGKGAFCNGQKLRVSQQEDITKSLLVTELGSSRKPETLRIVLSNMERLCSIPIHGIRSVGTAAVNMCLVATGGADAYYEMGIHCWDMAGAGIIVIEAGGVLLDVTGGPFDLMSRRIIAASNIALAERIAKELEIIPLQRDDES
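Cellular IMPase inhibition is scored as a rise in cytosolic IP1, detected by competitive TR-FRET between d2-labelled IP1 and a europium anti-IP1 antibody. M1-expressing CHO cells were stimulated with carbachol for 30 min at 37C, with lithium (50 mM LiCl) present in the buffer.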
HPGD inh – qHTS Assay for Inhibitors of HPGD (15-Hydroxyprostaglandin Dehydrogenase); 15-hydroxyprostaglandin dehydrogenase [NAD(+)] (Homo sapiens), P15428; purified HPGD, NADH fluorescence kinetic, PGE2 substrate; Potency, µM, for the others: at the top dose activity change, negative = inhibition, most hits filed as inhibitors; 150,000 tested, 4.3% active; active means well fitted inhibition curve with a large enough effect, not every such curve was filed as active; inconclusive means small, poorly fitted or top-dose-only effect, or another doubt; inactive means no such curve, though single readings can be large or run the other way; further: potency means the concentration at half of the fitted maximal effect
Target sequence (P15428 whole entry, looked up): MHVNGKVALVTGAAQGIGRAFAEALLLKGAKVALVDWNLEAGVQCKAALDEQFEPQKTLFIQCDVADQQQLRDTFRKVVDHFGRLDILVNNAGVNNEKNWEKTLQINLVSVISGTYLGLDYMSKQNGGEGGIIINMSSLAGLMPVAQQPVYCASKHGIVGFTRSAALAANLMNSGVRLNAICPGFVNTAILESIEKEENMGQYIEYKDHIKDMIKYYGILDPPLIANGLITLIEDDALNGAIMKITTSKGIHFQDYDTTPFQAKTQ
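20 nM HPGD preincubated 15 min at room temperature with compound in 50 mM Tris-HCl pH 8, 0.01% Tween 20. Started with 1 mM NAD+ and 30 uM prostaglandin E2; NADH fluorescence (360/450 nm) read 5 times over 30-s intervals, last minus first.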
PNC inhibitor – High Content Assay for Compounds that inhibit the Assembly of the Perinucleolar Compartment. 140,000 tested, 3.1% active. activity change (PNC), negative = inhibition, % at 10 µM. PC3M PTB-GFP, PNC prevalence imaging, 16 h; active compounds read low;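 active means readout at or below -70, meaning at least 70% loss of cells showing the perinucleolar compartment, a nuclear body marking cancer cells; inconclusive means readout between -30 and a set limit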;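 further: plate controls were DMSO wells for no effect and camptothecin positive control wells for full effect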
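Compounds are pinned in duplicate onto adhered PC3M cells stably expressing GFP-tagged PTB and incubated 16 h at 37 C. Cells are then fixed, nuclei stained with Hoechst, and PNC-positive cells counted.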
Active calls of the source: *; ? = inconclusive; . = not tested or not shown; [ ] = remark or other dose. Unless noted, the call rests on the fitted dose curve; in most records, active means well fitted curve in the direction sought with a large enough effect; inconclusive means small, poorly fitted or top-dose-only effect, or another doubt; inactive means no such curve, though single readings can be large; an effect the other way counts as inactive or inconclusive. Unless noted, on the % scale 0 is the no-effect control and ±100 the full control effect.

SMILES	12-hLO inh	IMPase Li inh	ALDH1A1 inh	IMPase inh	HPGD inh	PNC inhibitor
COc1ccc(C(=O)NNC(=O)CSc2nnc(-c3cccnc3)n2C)cc1	.	2.2%	1.9%	.	.	.
O=C(c1ccco1)N1CCN(C(c2ccccn2)c2nnnn2C2CCCC2)CC1 (centres undefined)	-0.5%	18.6%	12.6µM*	?	-5.7%	39.2
Cc1cc(C)nc(SCc2nnc(SCC(=O)O)n2-c2ccccc2)n1	.	-1.3%	7.6%	.	.	.
O=C(NCC1CCCO1)c1cc(-c2ccc(Cl)cc2Cl)on1 (centres undefined)	1.0%	-7.3%[38.3 µM]	?	9.8	8.91µM*	29.2
COc1cc(-c2nnc(SCc3c(F)cccc3Cl)o2)cc(OC)c1OC	2.2%	39.9%[38.3 µM]	4.47µM*	3.7	?	?
COC(=O)C1=C(C)NC(=O)NC1c1ccc(-c2ccc(Cl)cc2)o1 (centres undefined)	.	10.3%	11.2µM*	.	.	.
O=C(C1CCC(CNS(=O)(=O)c2cccc3cccnc23)CC1)N1CCCC1 (centres undefined)	-1.9%	7.0%	-8.3%	3.3	6.31µM*	?
Cc1c([N+](=O)[O-])nnn1-c1cc(Cl)cc(Cl)c1	.	-2.6%	2.5%	.	.	.
Fc1cccc(C[n+]2csc3ccccc32)c1	-20.9%	20.8%[38.3 µM]	0.355µM*	11.7	3.98µM*	32.4
O=C(NCCSc1ccccc1)c1ccccc1	-0.2%	9.5%[38.3 µM]	-2.1%	?	-27.6%	16.9
O=C(CSc1nc2ccccc2nc1SCC(=O)N1CCCCC1)N1CCCCC1	-9.7%	.	9.6%	?	2.51µM*	-19.7
COCCOC(=O)C1=C(C)N=C2SCCC(=O)N2C1c1ccc(OCc2ccccc2)c(OC)c1 (centres undefined)	.	.	.	4.1	.	.
Cc1nn2c(C(F)(F)F)cc(-c3ccc(Cl)cc3)nc2c1C(=O)N1CCOCC1	3.9%	-7.9%[38.3 µM]	11.2µM*	11.6	?	?
CC(=O)NC(=S)Nc1ccc(NC(=O)COc2ccc(Cl)cc2)cc1	-6.1%	10.3%[38.3 µM]	-9.8%	6.6	-5.1%	9.1
COc1ccc(NC(=O)c2ccco2)cc1NC(=O)COc1ccccc1Cl	.	.	.	2.4	.	.
O=C(NCCSc1ccccc1)c1ccc(Br)cc1	-0.6%	-0.2%	-3.6%	.	-15.0%	-9.9
COc1ccc(COC(=O)N/N=C2/C[C@@H](O)[C@@H](O)[C@@H]3[C@@H]4C(=O)N(c5cccc(Oc6ccccc6)c5)C(=O)[C@H]4CC[C@H]23)cc1	.	.	-6.8%[13.5 µM]	.	.	.
Cc1nn(-c2ccccc2)c(C)c1/C=C/C(=O)OCC(=O)Nc1ncc(C(F)(F)F)cc1Cl	-0.6%	15.3%	?	.	?	-113.4*
COCCn1c(SCC(=O)c2ccc3c(c2)OCCO3)nnc1-c1ccco1	1.0%	27.1%[38.3 µM]	?	-3.7	-11.3%	45.9
COc1cccc(C(=O)Nc2ccc(C3CC3(Cl)Cl)cc2)c1 (centres undefined)	.	26.1%	11.2µM*	.	.	.
Cc1cc(C)nc(SCC(=O)N2CCCCC2)n1	-2.5%	-8.0%[38.3 µM]	?	6.6	7.94µM*	?
CCOC(=O)CC(=O)CSc1nc2ccccc2c(=O)n1-c1ccc(C(=O)N2CCOCC2)cc1	8.8%	-13.0%[38.3 µM]	-9.8%	7.0	-11.3%	-14.4
COC(=O)C1C2CC3c4[nH]c5cc(OC)ccc5c4CCN3CC2CC(OC(=O)c2cc(OC)c(OC)c(OC)c2)C1OC (centres undefined)	-18.3%	0.9%	-8.9%	-10.3	-9.2%	.
O=C(CSc1nc2ccccc2s1)Nc1ccc2c(c1)oc1ccccc12	-3.6%	-10.5%	25.1µM*	.	-14.0%	31.0
Cc1[nH]c2ccccc2c1C(=O)COC(=O)c1c(-c2c(F)cccc2Cl)noc1C	-0.3%	12.6%	6.5%	6.0	-7.5%	?
SMILES	12-hLO inh	IMPase Li inh	ALDH1A1 inh	IMPase inh	HPGD inh	PNC inhibitor
Cc1ccc(Cl)cc1NC(=O)Nc1c(C)n(C)n(-c2ccccc2)c1=O	.	.	.	-5.0	.	.
Cc1cccc2nc(CSc3nc4ccc([N+](=O)[O-])cc4[nH]3)c(Br)n12	-1.3%	18.6%	25.1µM*	5.2	?	-19.2
COc1ccc(C(=O)NC(=S)NNC(=O)c2cnccn2)cc1	-1.2%	6.4%	17.8µM*	-0.3	?	29.6
O=C(CSc1nnc(-c2ccc(F)cc2)o1)Nc1ccc(S(=O)(=O)N2CCCCCC2)cc1	-5.2%	.	4.2%	9.4	.	19.9
COc1cc2c(cc1OC)CN(C(=O)c1cccs1)CC2	-3.3%	2.5%[38.3 µM]	-3.4%	2.9	-5.8%	-3.6
Cc1ccc(NC2c3ccccc3C(=O)N2CCN2CCOCC2)cc1 (centres undefined)	-5.3%	-3.3%[38.3 µM]	1µM*	6.2	-5.6%	?
O=S(=O)(Nc1nc2ccccc2nc1Nc1ccccc1Br)c1ccccc1	.	.	.	0.7	.	.
Brc1ccc(C2=CSC3=NCCN23)cc1	.	8.0%	2.5%	.	.	.
Cc1ccc(F)c(NC=C2C(=O)OC(C)(C)OC2=O)c1	-3.6%	2.5%[38.3 µM]	10µM*	-2.2	-27.4%	24.4
O=C(c1ccc(CNc2c(N3CCOCC3)c(=O)c2=O)cc1)N1CC=C(c2ccccc2)CC1	-0.7%	19.9%[38.3 µM]	-5.8%	-6.3	25.1µM*	-18.4
CC1(C)Cc2[nH]c(=S)c(C#N)cc2CO1	?	0.3%[38.3 µM]	2.24µM*	2.2	25.1µM*	?
COC(=O)c1ccc(C(NC(=O)OCc2ccccc2)/C(F)=C/[C@@H](C)C(=O)NCc2cccnc2)cc1 (some centres undefined)	-5.2%	-3.3%	-9.2%	.	-8.5%	.
FC(F)(F)c1cnc(NNC(=S)Nc2ccc(Cl)cc2)c(Cl)c1	-20.8%	6.6%	5.01µM*	.	-24.6%	?
CCOC(=O)CN(Cc1ccccc1)S(=O)(=O)c1ccc(NC(C)=O)cc1	2.2%	-23.1%[38.3 µM]	5.62µM*	?	-19.6%	?
Cc1ccccc1CSCCNC(=O)c1ccccc1	-1.4%	6.5%	?	.	31.6µM*	3.8
CCOC(=O)c1cc(-c2cccs2)nn1CCC#N	-3.6%	-1.0%[38.3 µM]	14.1µM*	11.4	-14.1%	?
O=C1CC(N2CCC(c3nc4ccccc4[nH]3)CC2)C(=O)N1c1cccc(F)c1 (centres undefined)	.	1.4%	11.2µM*	.	.	.
CC1CCCC(NC(=O)c2ccc(CNc3c(N4CCCC4)c(=O)c3=O)cc2)C1C (centres undefined)	-6.4%	6.2%[38.3 µM]	?	0.2	?	-15.4
Cc1cccc(N2C(=O)CC(N3CCOCC3)C2=O)c1 (centres undefined)	2.4%	15.3%[38.3 µM]	?	6.3	7.0%	29.0
Cc1ccc(SC2CC(=O)N(c3ccc4c(c3)OCCO4)C2=O)cc1 (centres undefined)	.	12.5%	2.51µM*	.	.	.
CCCCCOCC1CC(C/C(C)=N/NC(N)=S)C(=O)O1 (centres undefined)	4.4%	7.9%	?	.	-0.4%	-10.8
